Experimental data taken from PubChem BioAssay (NCI).
Compounds without any hit were thinned out: in the full panel of roughly 83,000, 20% have a hit.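 Negative percent growth values reflect cell death: -40 means 40% of the cells present at the start died, and -100 means all died.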 Calls of active or inactive are those of the source. Rule for the calls: active = growth percent below 10; inactive = the rest.

Key:
Assay in all cases: NCI-60 one-dose screen, 48 h (100 = growth as untreated, 0 = no growth, -100 = all killed)
Conditions in all cases: 10 µM unless noted
[1] = tested on: DU-145 prostate
[2] = tested on: MALME-3M melanoma
[3] = tested on: MDA-MB-231 breast
[4] = tested on: SF-268 CNS
[5] = tested on: SF-295 CNS
[6] = tested on: SF-539 CNS
[7] = tested on: M14 melanoma
[8] = tested on: K-562 leukemia
[9] = tested on: RXF 393 renal
[10] = tested on: UACC-257 melanoma

Measured: growth

Cc1ccc(-c2c3c(N)c4c(nc3nc3c2c(C)nn3-c2ccccc2)CCC4)cc1
inactive: [1] 106% | [2] 91.5% | [3] 37.4% | [4] 108% | [5] 98.5% | [6] 72.7% | [7] 88%

O=C(Oc1cccc2ccccc12)c1ccccc1C(=O)c1ccccc1
active: [8] 5.05%
inactive: [1] 99.3% | [3] 85.7% | [9] 98.3% | [4] 79% | [5] 98.5% | [6] 103% | [10] 90.4% | [7] 93.4%

C[C@]12CC[C@H](O)CC1=CC[C@@H]1[C@@H]2CC[C@]2(C)C(c3cccnc3)=CC[C@@H]12
inactive: [1] 90.6% | [2] 70.8% | [3] 85.1% | [4] 79.5% | [5] 42% | [6] 31.8% | [7] 71%

O=[N+]([O-])c1cc([N+](=O)[O-])c(N2CCCC2)cc1NN=C(c1ccc(O)cc1)c1ccc(O)cc1
inactive: [1] 95.8% | [2] 140% | [3] 93.6% | [4] 77.3% | [5] 79.6% | [6] 61.9%
active: [9] -22.2% | [7] 7.88%
